PubChem BioAssay (NCATS)
Records with an inconclusive call do not appear. Entries that show only a call come without a potency. Activity calls are given as the source filed them. Unless noted, calls follow the shape of the dose curve; as a rule, active = well fitted curve in the direction sought with a large enough effect; inconclusive = small, poorly fitted or top-dose-only effect, or another doubt; inactive = no such curve, though single readings can be large; an effect the other way counts as inactive or inconclusive. Where a SMILES comes first, the peptide text is derived from it. The star is where a group is joined. Hexanoyl = CCCCCC(=O)*

Key:
[1] = target: Calcium and integrin-binding protein 1 (Homo sapiens) (UniProt Q99828); assay: Primary qHTS for Identification of Calcium Integrin Binding Protein 1 (CIB1) Competitor (AID 1508620);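 also: GST tagged CIB1 binding a fluorescein labelled alphaIIb integrin peptide tracer; top concentration of the series differs between compounds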
Sequence of Calcium and integrin-binding protein 1 (Homo sapiens) (Q99828 whole entry, looked up): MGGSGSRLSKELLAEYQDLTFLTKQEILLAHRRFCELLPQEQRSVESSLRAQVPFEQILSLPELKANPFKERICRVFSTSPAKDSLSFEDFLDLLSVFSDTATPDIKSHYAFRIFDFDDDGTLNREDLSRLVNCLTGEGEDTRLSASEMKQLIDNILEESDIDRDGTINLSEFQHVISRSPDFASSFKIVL
How it was run: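 Fluorescence polarization competition: CIB1-GST (1 uM final) preincubated with compound 15 min at room temperature, then FITC-labeled alphaIIb peptide (100 nM final) added for another 15 min. Polarization read at Ex 480/Em 540.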

[2] = target: Cytochrome P450 2D6 (Homo sapiens) (UniProt P10635); assay: Cytochrome P450 family 2 subfamily D member 6 (CYP2D6) small molecule antagonists: luciferase biochemical (cell-free) qHTS assay (AID 1645840; active = well fitted curve in the direction sought with a large enough effect in the repeat runs; an effect the other way counts as inactive or inconclusive; also: nearly all actives have a fitted effect of over 55% in size; also: potency is read from the fitted curve at half-maximal effect)
Sequence of Cytochrome P450 2D6 (Homo sapiens) (P10635 whole entry, looked up): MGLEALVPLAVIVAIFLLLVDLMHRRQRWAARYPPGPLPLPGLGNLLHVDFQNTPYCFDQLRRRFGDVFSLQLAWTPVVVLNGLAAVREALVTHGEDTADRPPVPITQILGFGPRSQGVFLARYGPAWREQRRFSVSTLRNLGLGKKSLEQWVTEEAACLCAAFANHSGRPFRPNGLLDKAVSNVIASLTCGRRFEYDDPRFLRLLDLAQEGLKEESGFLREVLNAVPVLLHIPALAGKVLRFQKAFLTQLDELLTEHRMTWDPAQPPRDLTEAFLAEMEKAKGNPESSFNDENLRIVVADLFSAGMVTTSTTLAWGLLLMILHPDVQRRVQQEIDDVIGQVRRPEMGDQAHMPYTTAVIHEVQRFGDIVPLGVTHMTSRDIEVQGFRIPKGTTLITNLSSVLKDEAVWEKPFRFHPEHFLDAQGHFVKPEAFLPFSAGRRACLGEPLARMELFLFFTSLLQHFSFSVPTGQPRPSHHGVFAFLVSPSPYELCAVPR
How it was run: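 P450-Glo luminescent screen: recombinant CYP2D6 enzyme–proluciferin substrate mix preincubated with compound 10 min at room temperature, then NADPH regeneration added for 1 h at room temperature. Detection reagent added for 20 min; luciferin light read as relative luminescence units.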

[3] = target: Cytochrome P450 2C9 (Homo sapiens) (UniProt P11712); assay: Cytochrome P450 family 2 subfamily C member 9 (CYP2C9) small molecule antagonists: luciferase biochemical (cell-free) qHTS assay (AID 1645842; active = well fitted curve in the direction sought with a large enough effect in the repeat runs; an effect the other way counts as inactive or inconclusive; also: nearly all actives have a fitted effect of over 55% in size; also: potency is read from the fitted curve at half-maximal effect)
Sequence of Cytochrome P450 2C9 (Homo sapiens) (P11712 whole entry, looked up): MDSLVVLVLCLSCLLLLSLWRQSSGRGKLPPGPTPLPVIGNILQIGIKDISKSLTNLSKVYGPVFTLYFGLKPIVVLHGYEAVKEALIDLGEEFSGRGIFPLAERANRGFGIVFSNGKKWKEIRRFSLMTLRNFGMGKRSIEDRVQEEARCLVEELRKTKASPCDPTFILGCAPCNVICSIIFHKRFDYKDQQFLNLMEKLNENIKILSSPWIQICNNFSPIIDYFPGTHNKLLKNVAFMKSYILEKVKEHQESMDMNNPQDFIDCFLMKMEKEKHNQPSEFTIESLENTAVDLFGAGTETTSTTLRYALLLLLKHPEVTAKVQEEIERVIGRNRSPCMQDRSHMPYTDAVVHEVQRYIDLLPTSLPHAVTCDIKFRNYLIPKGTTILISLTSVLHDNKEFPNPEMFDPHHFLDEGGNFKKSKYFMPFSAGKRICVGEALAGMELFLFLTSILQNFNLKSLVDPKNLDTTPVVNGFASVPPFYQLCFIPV
How it was run: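 Luminescence, after 20 min with luciferin detection reagent, reflected CYP2C9 turnover during a 1 h NADPH-driven reaction at 37C. Enzyme-substrate mix contained 0.4% bovine serum albumin and was preincubated with compound 10 min at room temperature.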

[4] = Primary qHTS for inhibitors of nuclear receptor binding SET domain protein 2 (NSD2) in an isogenic RCH-ACV NSD2 p.E1099K mutant (9B) (AID 1645876); also: nearly all actives have a fitted effect of over 70% in size
[5] = Primary qHTS for inhibitors of nuclear receptor binding SET domain protein 2 (NSD2) in an RCH-ACV wild type WT cells (2C) (AID 1645877); also: nearly all actives have a fitted effect of over 70% in size; also: potency is read from the fitted curve at half-maximal effect
[6] = target: Cytochrome P450 3A4 (Homo sapiens) (UniProt P08684); assay: Cytochrome P450 family 3 subfamily A member 4 (CYP3A4) small molecule antagonists: luciferase qHTS assay (AID 1645841; active = well fitted curve in the direction sought with a large enough effect in the repeat runs; an effect the other way counts as inactive or inconclusive; also: nearly all actives have a fitted effect of over 45% in size; also: potency is read from the fitted curve at half-maximal effect)
Sequence of Cytochrome P450 3A4 (Homo sapiens) (P08684 whole entry, looked up): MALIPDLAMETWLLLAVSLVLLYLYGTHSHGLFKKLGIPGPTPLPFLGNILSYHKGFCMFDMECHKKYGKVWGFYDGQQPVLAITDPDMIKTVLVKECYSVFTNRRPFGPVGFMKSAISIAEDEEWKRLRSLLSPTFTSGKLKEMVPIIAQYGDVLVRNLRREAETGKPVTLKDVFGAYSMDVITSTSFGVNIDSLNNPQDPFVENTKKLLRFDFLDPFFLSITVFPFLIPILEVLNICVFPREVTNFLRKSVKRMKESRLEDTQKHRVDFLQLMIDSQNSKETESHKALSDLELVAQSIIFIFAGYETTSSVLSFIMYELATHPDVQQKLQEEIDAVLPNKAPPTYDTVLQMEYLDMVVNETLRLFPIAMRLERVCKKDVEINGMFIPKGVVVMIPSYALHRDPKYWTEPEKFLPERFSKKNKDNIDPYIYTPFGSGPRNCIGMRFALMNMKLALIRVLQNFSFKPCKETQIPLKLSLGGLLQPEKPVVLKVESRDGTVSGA
How it was run: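 P450-Glo CYP3A4 enzyme with proluciferin substrate was preincubated with DMSO-dissolved compounds for 10 min at room temperature. NADPH regeneration solution started a 1 h reaction. Detection reagent stopped it, and luminescence was read after 20 min.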

[7] = target: N-terminal Xaa-Pro-Lys N-methyltransferase 1 (Homo sapiens) (UniProt Q9BV86); assay: Confirmatory qHTS for Inhibitors of N-terminal methyltransferase 1 (NTMT1): MTaseGlo Assay (AID 1645874);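 also: luminescence from SAH made as NTMT1 methylates SPKRIA peptide using SAM; series mostly up to about 100 µM; nearly all actives have a fitted effect of over 65% in size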
Sequence of N-terminal Xaa-Pro-Lys N-methyltransferase 1 (Homo sapiens) (Q9BV86 whole entry, looked up): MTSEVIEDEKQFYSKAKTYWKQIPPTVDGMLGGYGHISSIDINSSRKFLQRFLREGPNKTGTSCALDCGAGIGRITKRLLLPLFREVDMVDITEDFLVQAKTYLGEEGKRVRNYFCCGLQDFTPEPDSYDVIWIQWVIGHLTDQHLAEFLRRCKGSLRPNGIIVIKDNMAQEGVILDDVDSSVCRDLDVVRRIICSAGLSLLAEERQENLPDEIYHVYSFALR
How it was run: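 NTMT1 (125 nM) preincubated 15 min with compound and 100 uM SAM, then 1 uM SPKRIA peptide added for 30 min at room temperature. SAH detected by MTase-Glo luminescence; normalized to no-enzyme and DMSO controls, fitted to 4-parameter Hill.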

Which Potency [1] does the source give for O=C(Cn1c2ccccc2c2nc3n(c(=O)c21)CCS3)N1CCCC1 here?
The Potency was “inactive”.

And the Potency [2]?
The Potency was “inactive”.

What about the Potency [3] of the same compound?
The Potency was “inactive”.

And the Potency [4]?
The Potency was “inactive”.

And the Potency [5]?
The Potency was “inactive”.

With CCOC(=O)C(CCc1ccccc1)NC1CCCN2CCCC(C(=O)O)N2C1=O (stereo unspecified) as the compound, how does the Potency [1] read?
The Potency was “inactive”.

And the Potency [2]?
Its Potency is “inactive”.

And the Potency [4]?
The Potency was “inactive”.

And the Potency [5]?
The Potency was “inactive”.

For O=C(O)c1cc(C(F)(F)F)ccc1N1CC[C@H](OCc2ccccn2)C1, which Potency [1] is on record?
Its Potency is “inactive”.

What about the Potency [2] of the same compound?
Its Potency is “inactive”.

What about the Potency [4] of the same compound?
Its Potency is “inactive”.

What about the Potency [5] of the same compound?
The Potency was “inactive”.

For CC(=O)Nc1cccc2c1c(Sc1ccc(Cl)cc1)c(C)n2CC(=O)O, which Potency [1] is on record?
The Potency was “inactive”.

And the Potency [2]?
The Potency was “inactive”.

What about the Potency [3] of the same compound?
Its Potency is 13.5 µM (active).

What about the Potency [4] of the same compound?
The Potency was “inactive”.

What about the Potency [5] of the same compound?
Its Potency is “inactive”.

For O=C(NC1CCN(CC(F)(F)F)CC1)c1ccc(-c2cccc(F)c2)nc1, which Potency [1] is on record?
Its Potency is “inactive”.

And the Potency [2]?
The Potency was “inactive”.

What about the Potency [3] of the same compound?
Its Potency is “inactive”.

What about the Potency [4] of the same compound?
The Potency was “inactive”.

And the Potency [5]?
The Potency was “inactive”.

For CCCCCC(=O)N1CCC[C@H]1C(=O)N[C@@H](Cc1ccc(O)cc1)C(=O)OC (Hexanoyl-Pro-Tyr-OMe), which Potency [1] is on record?
Its Potency is “inactive”.

What about the Potency [2] of the same compound?
Its Potency is “inactive”.

What about the Potency [3] of the same compound?
The Potency was 2.39 µM (active).

And the Potency [4]?
The Potency was “inactive”.

What about the Potency [5] of the same compound?
Its Potency is “inactive”.

With CCC(C)C(N)C(=O)NCCN1CCOCC1 (stereo unspecified) as the compound, how does the Potency [1] read?
The Potency was “inactive”.

And the Potency [2]?
The Potency was “inactive”.

What about the Potency [4] of the same compound?
The Potency was “inactive”.

And the Potency [5]?
The Potency was “inactive”.

For COc1ccc(-n2c(SCC#N)nc3sc4c(c3c2=O)CCCC4)cc1, which Potency [1] is on record?
Its Potency is “inactive”.

What about the Potency [2] of the same compound?
The Potency was “inactive”.

What about the Potency [3] of the same compound?
Its Potency is 4.77 µM (active).

And the Potency [4]?
The Potency was “inactive”.

What about the Potency [5] of the same compound?
Its Potency is “inactive”.

What does the source list for Cc1ccc2[nH]c(=O)c(C3=NN(C(=O)CCC(=O)O)C(c4ccc(Br)cc4)C3)c(-c3ccccc3)c2c1 (stereo unspecified)?
Potency [1]: inactive; Potency [2]: inactive; Potency [3]: 26.8 µM (active); Potency [4]: inactive; Potency [5]: inactive

Which Potency [1] does the source give for Cc1cc(CNC(=O)c2cc(C(=O)NCc3ccc(F)c(C)c3)ncn2)ccc1F here?
The Potency was “inactive”.

What about the Potency [2] of the same compound?
The Potency was “inactive”.

What about the Potency [3] of the same compound?
The Potency was “inactive”.

And the Potency [4]?
Its Potency is “inactive”.

And the Potency [5]?
Its Potency is “inactive”.

Which results are given for CN1CCN(c2nc(-c3ccc(C(=O)NC4(C(=O)NCC#N)CCCCC4)cc3)cs2)CC1?
Potency [1]: inactive; Potency [2]: inactive; Potency [3]: 12 µM (active); Potency [4]: inactive; Potency [5]: inactive

For CNC(C)C(=O)NC(C(=O)N1CCCC1C(=O)Nc1cccc2ncccc12)C(C)C (stereo unspecified), which Potency [1] is on record?
Its Potency is “inactive”.

And the Potency [2]?
The Potency was “inactive”.

What about the Potency [3] of the same compound?
Its Potency is “inactive”.

And the Potency [4]?
The Potency was “inactive”.

What about the Potency [5] of the same compound?
Its Potency is “inactive”.

Which Potency [1] does the source give for Cc1cc(-c2nncc3c(C(C)(C)C)c(OCc4ncnn4C)nn23)no1 here?
Its Potency is “inactive”.

What about the Potency [2] of the same compound?
The Potency was “inactive”.

And the Potency [3]?
Its Potency is 3.01 µM (active).

And the Potency [4]?
Its Potency is “inactive”.

What about the Potency [5] of the same compound?
The Potency was “inactive”.

Which results are given for Cc1nc2ccccc2c(-c2ccc3c4c(ccnc24)CCO3)c1[C@H](OC(C)(C)C)C(=O)O?
Potency [1]: inactive; Potency [2]: inactive; Potency [3]: inactive; Potency [4]: inactive; Potency [5]: inactive

For Cc1ccccc1-c1cc(N2CCN(C)CC2)ncc1N(C)C(=O)C(C)(C)c1cc(C(F)(F)F)cc(C(F)(F)F)c1, which Potency [1] is on record?
Its Potency is “inactive”.

And the Potency [2]?
Its Potency is 15.1 µM (active).

And the Potency [3]?
The Potency was 16.9 µM (active).

And the Potency [4]?
The Potency was “inactive”.

What about the Potency [5] of the same compound?
The Potency was “inactive”.

For CNc1nc(Nc2cn(C(C)(C)C#N)nc2C)ncc1C(F)(F)F, which Potency [1] is on record?
Its Potency is “inactive”.

What about the Potency [2] of the same compound?
The Potency was “inactive”.

What about the Potency [3] of the same compound?
The Potency was 7.56 µM (active).

And the Potency [4]?
Its Potency is “inactive”.

What about the Potency [5] of the same compound?
Its Potency is “inactive”.

With CC1(C)Oc2ncnc(N)c2N=C1c1ccc(C2CCC(CC(=O)O)CC2)cc1 (stereo unspecified) as the compound, how does the Potency [1] read?
The Potency was “inactive”.

And the Potency [2]?
Its Potency is “inactive”.

And the Potency [3]?
Its Potency is “inactive”.

And the Potency [4]?
The Potency was “inactive”.

What about the Potency [5] of the same compound?
The Potency was “inactive”.

Which Potency [1] does the source give for Cn1c2ccc(NC(=O)c3ccccc3)cc2c(=O)n2nc(C(=O)O)cc12 here?
The Potency was “inactive”.

What about the Potency [2] of the same compound?
Its Potency is “inactive”.

What about the Potency [3] of the same compound?
The Potency was “inactive”.

What about the Potency [4] of the same compound?
The Potency was “inactive”.

What about the Potency [5] of the same compound?
The Potency was “inactive”.

With CC(=O)N[C@H](Cc1c[nH]c2ccccc12)C(=O)OCc1cc(C(F)(F)F)cc(C(F)(F)F)c1 as the compound, how does the Potency [1] read?
The Potency was “inactive”.

And the Potency [2]?
Its Potency is 19 µM (active).

And the Potency [4]?
The Potency was “inactive”.

And the Potency [5]?
The Potency was “inactive”.

Which Potency [1] does the source give for CC(CNS(=O)(=O)C(C)C)c1ccc(-c2ccc(C#N)cc2)cc1 (stereo unspecified) here?
Its Potency is “inactive”.

What about the Potency [2] of the same compound?
The Potency was “inactive”.

What about the Potency [3] of the same compound?
Its Potency is “inactive”.

What about the Potency [5] of the same compound?
Its Potency is 8.17 µM (active).

What does the source list for Cc1cc(Cn2cnc3c2CC(C(=O)O)N(C(=O)C(c2ccccc2)c2ccccc2)C3)ccc1N(C)C (stereo unspecified)?
Potency [1]: inactive; Potency [2]: inactive; Potency [3]: inactive; Potency [4]: inactive; Potency [5]: inactive

Which results are given for CCC1(O)CC2c3cc(OC)c(OC)cc3CCN2CC1CC(C)C (stereo unspecified)?
Potency [1]: inactive; Potency [2]: 0.849 µM (active); Potency [3]: inactive; Potency [4]: inactive; Potency [5]: inactive

Which results are given for Cc1cc(OCCN2CCOCC2)nn1-c1ccc2ccccc2c1?
Potency [1]: inactive; Potency [2]: 5.35 µM (active); Potency [4]: inactive

With Cc1ccc(-c2c(-c3nn(C)c4ncnc(N5CCC(N6CCCCC6)C5)c34)cnn2C)cc1 (stereo unspecified) as the compound, how does the Potency [6] read?
The Potency was 0.12 µM (active).

For CCNC(=O)C1CC(F)(c2ccc(CN3CCCC3)c(F)c2)C1 (stereo unspecified), which Potency [6] is on record?
The Potency was “inactive”.

Which Potency [7] does the source give for COc1cccc(C(=O)NCCNc2nc3cc(C)cc(C)c3cc2C#N)c1 here?
The Potency was “inactive”.

For COc1cn(-c2ccc(-n3cccn3)cc2F)nc(-c2ccnn2-c2ccccc2)c1=O, which Potency [1] is on record?
Its Potency is “inactive”.

What about the Potency [3] of the same compound?
The Potency was 15.1 µM (active).

And the Potency [4]?
The Potency was “inactive”.

What about the Potency [5] of the same compound?
The Potency was “inactive”.

For COC(=O)Cn1nc(-c2cccc(OC)c2)c2ccccc21, which Potency [1] is on record?
Its Potency is “inactive”.

What about the Potency [3] of the same compound?
The Potency was 13.5 µM (active).

What about the Potency [4] of the same compound?
The Potency was “inactive”.

And the Potency [5]?
Its Potency is “inactive”.

With C=C(CCO)C(=O)OCC1OCC(OC(=O)C(=C)CCO[C@@H]2O[C@H](CO)[C@@H](O)[C@H](O)[C@H]2O)C(O)C1O (stereo partly specified) as the compound, how does the Potency [1] read?
Its Potency is “inactive”.

And the Potency [4]?
Its Potency is “inactive”.
